# An excerpt weighted towards active compounds, which were near 0.4% of everything screened.
# Rab2 wt GTP – modulators of GTP binding to Rab2A wildtype, primary screen, biochemical, dog, bead-based flow cytometry, multiplex; Ras-related protein Rab-2A (Canis lupus familiaris), P61105; GST-Rab2 wt beads, Bodipy-GTP binding; GTP binding activity, % at 10 µM; 190,000 tested, 0.19% active; AID 760, 2007;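 active = GTP binding activity at least 20 points away from 100%, either lowered or raised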;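 also: 0% = beads with excess unlabeled GTP and 100% = no-compound control corrected for plate trend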
# Cdc42 wt – modulators of GTP binding to wildtype Cdc42, primary screen, biochemical, multiplex bead flow cytometry, Bodipy-GTP; AID 761, 2007; 190,000 tested, 0.2% active; percent activity (GTP binding), % at 10 µM; GST-Cdc42 beads; actives lie on both sides;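 active = percent activity GTP binding at least 20 points away from the 100% baseline, either down as inhibitor or up as activator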;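 also: median bead fluorescence of bound Bodipy-FL-GTP at 100 nM; 0% = excess unlabeled GTP control and 100% = no compound control; below 100% means less GTP binding so inhibitor and above means activator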
# Target sequence (P60953 whole entry, looked up): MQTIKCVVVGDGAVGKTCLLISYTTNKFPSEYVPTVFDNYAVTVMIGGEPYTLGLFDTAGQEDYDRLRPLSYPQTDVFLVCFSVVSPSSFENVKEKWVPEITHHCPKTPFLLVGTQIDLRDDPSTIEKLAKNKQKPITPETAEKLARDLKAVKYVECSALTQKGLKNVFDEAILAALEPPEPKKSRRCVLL
# HRas wt GTP bind – modulators of GTP binding to HRas wildtype, primary screen, biochemical, bead-based flow cytometry, multiplex; GTP binding activity, % at 10 µM; GST-Ras wt beads, Bodipy-FL-GTP binding; actives lie on both sides; 190,000 tested, 0.14% active; GTPase HRas (Homo sapiens), P01112;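 active = GTP binding activity at least 20% away from the 100% baseline, either lowered as inhibitor or raised as activator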;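 also: 0% = unlabeled GTP competition control and 100% = no-compound control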
# Target sequence (P01112 whole entry, looked up): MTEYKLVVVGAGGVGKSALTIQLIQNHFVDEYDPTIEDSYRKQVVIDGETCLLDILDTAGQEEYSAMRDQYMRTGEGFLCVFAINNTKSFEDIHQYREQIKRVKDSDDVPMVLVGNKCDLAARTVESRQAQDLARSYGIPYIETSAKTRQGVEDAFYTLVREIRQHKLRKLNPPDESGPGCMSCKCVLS
# Rac1 wt GTP bind – wildtype Rac1 GTP binding modulators, primary screen, biochemical, GST-Rac1 beads, flow cytometry, multiplex | fluorescent GTP binding; actives lie on both sides; 0 = cold GTP competed, 100 = untreated | GTP binding activity (% of control), % at 10 µM | 190,000 tested, 0.27% active;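 active = GTP binding activity at least 20 points away from the 100% control level, either lower or higher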
# Rab7 wt modul – modulators of GTP binding to Rab7, primary screen, biochemical, wildtype, multiplex bead flow cytometry; Rab7 GTPase wild type (dog), Bodipy-FL-GTP binding; GST-Rab7 beads, fluorescent GTP binding; actives lie on both sides; untreated = 100%, excess cold GTP = 0%; GTP binding activity (percent of control), % at 10 µM; 190,000 tested, 0.055% active; AID 758, 2007;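 active = fluorescent GTP binding to Rab7 beads changed by at least 20 points from the 100% baseline, either direction, mostly lower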;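 also: median green fluorescence of bound Bodipy-FL-GTP per Rab7 bead population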
# Rac1 act GTP bind – GTP binding modulators of activated mutant Rac1, primary screen, biochemical, bead-based flow cytometry, multiplex, fluorescent GTP; 190,000 tested, 0.11% active; GST-Rac1 activated beads; actives lie on both sides; 100% means binding = to untreated wells; Ras-related C3 botulinum toxin substrate 1 (Homo sapiens), P63000; AID 764, 2007; percent activity (GTP binding), % at 10 µM;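 active = GTP binding at least 20 percentage points away from the 100% baseline, in either direction, so actives lie on both sides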
# Starred values were filed as active, the others as inactive; ? = inconclusive; [ ] = dose if it differs, or a comment.
SMILES,Rab2 wt GTP,Cdc42 wt,HRas wt GTP bind,Rac1 wt GTP bind,Rab7 wt modul,Rac1 act GTP bind
Cc1ccccc1OCCn1cc(C(=O)O)c2ccccc21,126*[activator],123*[activator],124*[activator],151*[activator],122*[activator],128*[activator]
O=C(O)C1=C[C@H](c2ccc(Br)cc2)C[C@H](OCc2ccc(CO)cc2)O1,74*,71*,78*,75*,94,69*
O=C(CN1C(=O)C2C3c4ccccc4C(c4ccccc43)C2C1=O)Nc1cccc(C(=O)O)c1 (configuration not stated),127*[activator],125*[activator],124*[activator],130*[activator],145*[activator],155*[activator]
CCC(C(=O)NC1CCCC1)N(C(=O)Cn1nnc(-c2ccc(C)o2)n1)c1cnc2ccccc2c1 (configuration not stated),105,107,104,125*[activator],101,106
COc1cc(CNC(=O)c2cccc(COc3ccc(Cl)cc3)c2)cc(OC)c1,94,97,99,101,99,98
COc1cccc(NC(=O)CN2CCN(c3ccc(F)cc3)CC2)c1,97,96,97,95,98,95
N#Cc1c2nc3ccccc3nc2n2cc(NC(=O)c3ccc(F)cc3)ccc12,77*,91,81,79*,89,88
O=C(O)c1ccccc1C(=O)NCc1cccnc1,100,99,101,104,97,102
NC(=S)N=Nc1c(O)[nH]c2ccc(F)cc12,74*,84,76*,76*,85,89
COc1cc(/C=N/NC(=O)C(Cc2c[nH]c3ccccc23)NC(=O)OCc2ccccc2)cc([N+](=O)[O-])c1O (configuration not stated),77*,83,80,78*,83,82
COc1ccc(S(=O)(=O)Nc2cccc(F)c2C)cc1C(=O)N1CCOCC1,98,98,97,98,98,98
Cc1ccc(NC(=O)CN2C(=O)S/C(=C\c3ccc(-c4cccc(C(=O)O)c4C)o3)C2=O)cc1C,82,79*,89,84,97,82
COc1cccc(C2CC(c3ccccc3OC)n3ncnc3N2)c1 (configuration not stated),99,98,100,107,100,98
O=C(NN=C1C2CC3CC(C2)CC1C3)c1cccc(S(=O)(=O)N2CCOCC2)c1,98,102,99,106,94,101
COc1cc(C(=O)N2CCC(O)(c3ccccc3)CC2)cc(OC)c1OC,94,93,95,94,96,93
CNC(=O)COC(=O)c1cc(NC(=O)c2ccco2)c(OC)c(OC)c1,80,78*,81,83,87,87
O=C(C1CCCO1)N1CCN(C(=S)Nc2ccccc2C(F)(F)F)CC1 (configuration not stated),125*[activator],108,117,109,108,104
Clc1ccc(CN(Cc2ccc(Cl)cc2)c2nn[nH]n2)cc1,80,80,87,83,96,77*
Cc1nnc2ccc(-c3cccc(NC(=O)c4ccco4)c3)nn12,63*,64*,65*,56*,77*,75*
COc1cc(/C=N/Nc2ccccc2C(F)(F)F)ccc1O,97,90,94,94,103,93
O=S(=O)(CC(CN1CCOCC1)N1CCOCC1)c1ccccc1 (configuration not stated),55*,60*,58*,56*,23*,53*
CC(CC(C)C(=O)Nc1ccccc1C(C)(C)C)C(=O)O (configuration not stated),99,99,99,102,96,99
O=C(/C=C/c1cccc([N+](=O)[O-])c1)OCC(=O)c1ccccc1,94,96,101,106,98,96
CN1CCN(S(=O)(=O)c2cccc(C(=O)Nc3sc4c(c3C(N)=O)CCCC4)c2)CC1,77*,79*,80,72*,85,87
Fc1ccc(NC(=S)NNc2ncc(C(F)(F)F)cc2Cl)c(F)c1,93,94,94,94,94,94
SMILES,Rab2 wt GTP,Cdc42 wt,HRas wt GTP bind,Rac1 wt GTP bind,Rab7 wt modul,Rac1 act GTP bind
COc1cccc(OC)c1-c1nn2c(-c3cc(-c4ccccc4)n[nH]3)nnc2s1,167*[activator],179*[activator],162*[activator],206*[activator],?,?
COCCNc1nc2c(c(=O)n(Cc3ccc(OC)cc3)c(=O)n2C)n1C,95,94,92,94,93,95
COC(=O)c1c(-c2ccc3ccccc3c2)csc1NC(=O)Cc1ccc(OC)c(OC)c1,99,99,101,100,102,95
Cc1nc2sccn2c1-c1nc(-c2cc3ccccc3o2)cs1,77*,83,81,79*,87,91
O=C(NC1CCCCC1)c1cc([N+](=O)[O-])[nH]n1,109,111,111,127*[activator],109,108
CCNc1cc2n(c(=O)n1)CCc1cc(OC)c(OC)cc1-2,86,88,86,86,87,87
CCOc1ccc(C(C)NC(=O)c2cccc(F)c2)cc1 (configuration not stated),98,100,102,104,98,100
COc1ccc(C)cc1NC(=O)COC(C)=O,108,120*[activator],105,137*[activator],103,107
O=C(O)c1ccccc1SCc1ccc2c(c1)OCO2,127*[activator],135*[activator],123*[activator],135*[activator],121*[activator],127*[activator]
Cc1ccc(C)c(N(CC(N)=O)S(C)(=O)=O)c1,72*,75*,74*,67*,78*,71*
COC(=O)c1ncn(C2OC(COC(C)=O)C(OC(C)=O)C2OC(C)=O)n1 (configuration not stated),98,98,102,104,101,100
CCC(=O)NCCc1nc2ccccc2n1Cc1ccc(C)cc1,92,90,90,91,91,91
CCOc1ccccc1C1C(C(=O)OC)=C(N)OC2=C1C(=O)CCC2 (configuration not stated),118,125*[activator],116,133*[activator],111,110
O=C(O)c1ccccc1Sc1ncnc2sc3c(c12)CCC3,124*[activator],129*[activator],121*[activator],123*[activator],107,123*[activator]
OC(c1ccc(OCc2ccccc2)cc1)c1nnc(-c2ccccc2)o1 (configuration not stated),81,75*,82,74*,92,78*
CC(C)N1CCC(N2CCN(C3CCCCCC3)CC2CCO)CC1 (configuration not stated),96,98,96,100,99,96
O=C(NCc1ccc(F)cc1)c1ccc(Br)o1,100,95,98,96,106,92
COc1ccc(CCNC(=O)C2CCCN2C(=O)NC2CCCCC2)cc1OC (configuration not stated),128*[activator],141*[activator],122*[activator],143*[activator],99,114
O=C(Nc1nc2ccccc2[nH]1)c1ccc(F)cc1,101,103,101,103,97,103

# Assay outcomes from PubChem BioAssay.
